Source: PubChem BioAssay AID1159580 (chemical genetic matrix, 2015)
Among all 5,500 compounds or so, about 2,000 (36%) were called active. Another 18% or so got no clear call; they are omitted. Cut-off read from the data, not from the text of the source: active = normalized growth mostly below about 0.91 (no sharp cut-off); inconclusive = no clear call, values can overlap the other calls; inactive = mostly above about 0.92. The list shows a part of the results.

Assay: chemical genetic growth profiling, strain panel (AID 1159580);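 note: tested at 20 µM; growth read once vehicle control cultures reached saturation at 30 °C; 1 = growth at the plate median or of vehicle wells; lower values mean less growth of the strain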
Conditions: growth OD

Measured: normalized growth

COC(=O)c1c(C)cc(OC(=O)c2c(C)c(Cl)c(O)c(C=O)c2O)c(C)c1O
inactive: S. cerevisiae deletion strains, locus YAL013W, strain DEP1, hits give low values 1 | S. cerevisiae deletion strains, locus YBR021W, strain FUR4, hits give low values 1 | S. cerevisiae deletion strains, locus YBR229C, strain ROT2, hits give low values 1 | S. cerevisiae deletion strains, locus YCL029C, strain bik1, hits give low values 0.985 | S. cerevisiae deletion strains, locus YDL035C, strain GPR1, hits give low values 1.01 | S. cerevisiae deletion strains, locus YDL074C, strain BRE1, hits give low values 1 | S. cerevisiae deletion strains, locus YDL101C, strain DUN1, hits give low values 0.978 | S. cerevisiae deletion strains, locus YDL134C, strain PPH21, hits give low values 0.994 | S. cerevisiae deletion strains, locus YDL185W, strain tfp1, hits give low values 0.963 | S. cerevisiae deletion strains, locus YDL192W, strain arf1, hits give low values 0.993 | S. cerevisiae deletion strains, locus YDR101C, strain arx1, hits give low values 0.995 | S. cerevisiae deletion strains, locus YDR150W, strain NUM1, hits give low values 0.984 | S. cerevisiae deletion strains, locus YDR162C, strain NBP2, hits give low values 0.997 | S. cerevisiae deletion strains, locus YDR318W, strain mcm21, hits give low values 0.99 | S. cerevisiae deletion strains, locus YDR388W, hits give low values 0.985 | S. cerevisiae deletion strains, locus YDR502C, strain sam2, hits give low values 0.984 | S. cerevisiae deletion strains, locus YEL061C, strain CIN8, hits give low values 0.99 | S. cerevisiae deletion strains, locus YER110C, hits give low values 0.989 | S. cerevisiae deletion strains, locus YER155C, strain BEM2, hits give low values 1 | S. cerevisiae deletion strains, locus YER167W, strain BCK2, hits give low values 1 | S. cerevisiae deletion strains, locus YGL078C, strain dbp3, hits give low values 0.984 | S. cerevisiae deletion strains, locus YGL086W, strain mad1, hits give low values 0.993 | S. cerevisiae deletion strains, locus YGL248W, strain PDE1, hits give low values 0.979 | S. cerevisiae deletion strains, locus YGR078C, strain PAC10, hits give low values 0.988 | S. cerevisiae deletion strains, locus YGR135W, strain pre9, hits give low values 0.982 | S. cerevisiae deletion strains, locus YGR229C, strain SMI1, hits give low values 0.971 | S. cerevisiae deletion strains, locus YGR252W, strain gcn5, hits give low values 1 | S. cerevisiae deletion strains, locus YHR030C, strain SLT2, hits give low values 0.993 | S. cerevisiae deletion strains, locus YHR079C, strain IRE1 (second series), hits give low values 0.987 | S. cerevisiae deletion strains, locus YHR094C, strain hxt1, hits give low values 0.987 | S. cerevisiae deletion strains, locus YHR129C, strain ARP1, hits give low values 1 | S. cerevisiae deletion strains, locus YHR200W, strain rpn10, hits give low values 0.985 | S. cerevisiae deletion strains, locus YIL066C, strain RNR3, hits give low values 0.973 | S. cerevisiae deletion strains, locus YIL073C, strain SPO22, hits give low values 0.906 | S. cerevisiae deletion strains, locus YIL125W, strain kgd1, hits give low values 1 | S. cerevisiae deletion strains, locus YIR030C, strain dcg1, hits give low values 0.983 | S. cerevisiae deletion strains, locus YJL095W, strain BCK1, hits give low values 1.01 | S. cerevisiae deletion strains, locus YJL134W, strain LCB3, hits give low values 0.989 | S. cerevisiae deletion strains, locus YJL168C, strain set2, hits give low values 0.992 | S. cerevisiae deletion strains, locus YJL187C, strain SWE1 (second series), hits give low values 0.983 | S. cerevisiae deletion strains, locus YJR043C, strain POL32, hits give low values 1 | S. cerevisiae deletion strains, locus YJR075W, strain HOC1, hits give low values 1 | S. cerevisiae deletion strains, locus YKL009W, strain mrt4, hits give low values 0.984 | S. cerevisiae deletion strains, locus YKL068W, hits give low values 0.984 | S. cerevisiae deletion strains, locus YKL085W, strain MDH1 (second series), hits give low values 0.996 | S. cerevisiae deletion strains, locus YKL085W, strain MDH1, hits give low values 0.996 | S. cerevisiae deletion strains, locus YKL190W, strain CNB1, hits give low values 0.992 | S. cerevisiae deletion strains, locus YKR001C, strain vps1, hits give low values 0.989 | S. cerevisiae deletion strains, locus YLR039C, strain RIC1, hits give low values 1 | S. cerevisiae deletion strains, locus YLR058C, strain SHM2, hits give low values 0.988 | S. cerevisiae deletion strains, locus YLR102C, strain apc9, hits give low values 0.982 | S. cerevisiae deletion strains, locus YLR262C, strain YPT6, hits give low values 0.968 | S. cerevisiae deletion strains, locus YLR268W, strain sec22, hits give low values 0.972 | S. cerevisiae deletion strains, locus YLR330W, strain CHS5, hits give low values 0.993 | S. cerevisiae deletion strains, locus YLR342W, strain FKS1 (second series), hits give low values 0.979 | S. cerevisiae deletion strains, locus YLR371W, strain rom2, hits give low values 0.98 | S. cerevisiae deletion strains, locus YLR418C, strain cdc73, hits give low values 1 | S. cerevisiae deletion strains, locus YML016C, strain PPZ1, hits give low values 0.992 | S. cerevisiae deletion strains, locus YML032C, strain rad52, hits give low values 0.981 | S. cerevisiae deletion strains, locus YML124C, strain tub3, hits give low values 0.985 | S. cerevisiae deletion strains, locus YMR078C, strain ctf18, hits give low values 0.981 | S. cerevisiae deletion strains, locus YMR223W, strain ubp8, hits give low values 0.979 | S. cerevisiae deletion strains, locus YMR263W, strain SAP30, hits give low values 0.971 | S. cerevisiae deletion strains, locus YMR307W, strain GAS1, hits give low values 0.972 | S. cerevisiae deletion strains, locus YNL067W, strain RPL9B, hits give low values 0.995 | S. cerevisiae deletion strains, locus YNL128W, strain TEP1, hits give low values 0.998 | S. cerevisiae deletion strains, locus YNL153C, strain GIM3, hits give low values 0.986 | S. cerevisiae deletion strains, locus YNL233W, strain BNI4, hits give low values 0.989 | S. cerevisiae deletion strains, locus YNL250W, strain rad50, hits give low values 0.997 | S. cerevisiae deletion strains, locus YNL271C, strain bni1, hits give low values 0.996 | S. cerevisiae deletion strains, locus YNL298W, strain CLA4, hits give low values 0.98 | S. cerevisiae deletion strains, locus YNL307C, strain MCK1, hits give low values 0.98 | S. cerevisiae deletion strains, locus YNL322C, strain KRE1, hits give low values 1 | S. cerevisiae deletion strains, locus YNR052C, strain pop2, hits give low values 0.979 | S. cerevisiae deletion strains, locus YOL006C, strain TOP1, hits give low values 1.03 | S. cerevisiae deletion strains, locus YOL012C, strain htz1 0.881 | S. cerevisiae deletion strains, locus YOL147C, strain pex11, hits give low values 0.981 | S. cerevisiae deletion strains, locus YOR061W, strain CKA2, hits give low values 0.999 | S. cerevisiae deletion strains, locus YOR069W, strain VPS5, hits give low values 0.986 | S. cerevisiae deletion strains, locus YOR136W, strain idh2, hits give low values 0.993 | S. cerevisiae deletion strains, locus YOR144C, strain elg1, hits give low values 0.978 | S. cerevisiae deletion strains, locus YOR184W, strain ser1, hits give low values 0.976 | S. cerevisiae deletion strains, locus YOR316C, strain cot1, hits give low values 0.996 | S. cerevisiae deletion strains, locus YPL055C, strain LGE1, hits give low values 0.984 | S. cerevisiae deletion strains, locus YPL241C, strain CIN2, hits give low values 0.989 | S. cerevisiae deletion strains, locus YPR119W, strain clb2, hits give low values 0.975 | S. cerevisiae deletion strains, locus YPR141C, strain kar3, hits give low values 0.986 | S. cerevisiae deletion strains, locus YPR163C, strain tif3, hits give low values 0.977 | S. cerevisiae deletion strains, locus YPR167C, strain met16, hits give low values 0.993 | S. cerevisiae deletion strains, strain wtn01, hits give low values 0.975 | S. cerevisiae strains, strain wild type, hits give low values 1.01
